# Laboratory results published in PubChem BioAssay (NCATS).
# Results filed as inconclusive are left out. Where a call stands in place of a potency, no number is given. Values without a mark were called inactive. Calls of active or inactive are those of the source. The call rests on the fitted dose curve; in most records, active means well fitted curve in the direction sought with a large enough effect; inconclusive means small, poorly fitted or top-dose-only effect, or another doubt; inactive means no such curve, though single readings can be large; an effect the other way counts as inactive or inconclusive.
# Assays:
# [1] = Confirmatory screen NINDS Rhodamine qHTS for Zika virus inhibitors (AID 1347161); settings: purified enzyme assay, Rhodamine110 substrate fluorescence, 15 min; further: potency means the concentration at half of the fitted maximal effect; nearly all actives have a fitted effect of over 60% in size
# Summary of the method: (§1)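 Percent inhibition, normalized to uninhibited and enzyme-free controls, is fitted to a 4-parameter Hill equation. Fluorescence change comes from a 15-min cleavage of 1.5 microM bis-peptide Rhodamine110 substrate by 25 nM linked NS2B-NS3 at room temperature.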
# [2] = system: Zika virus NS2B-NS3 protease (linked); test: 384 well plate NINDS AMC confirmatory qHTS for Zika virus inhibitors (AID 1347163); settings: Recombinant NS2B-NS3 protease, Ac-VKTGKR-AMC fluorescence; series mostly up to 1 mM; further: nearly all actives have a fitted effect of over 50% in size; further: potency means the concentration at half of the fitted maximal effect;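 on activity change, negative = inhibition: linked protease at 5 30 or 60 nM final depending on run; fluorescence of AMC released from Ac-VKTGKR-AMC peptide cleaved by the protease; top concentration of the series differs between compounds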
# Summary of the method: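 Linked NS2B-NS3 protease (final 5 nM, 30 nM or 60 nM) was preincubated with compounds (final up to 1 mM) for ~15 minutes. Ac-VKTGKR-AMC substrate (final 30 microM) then reacted for 25 minutes at room temperature in the dark. Fluorescence (ex 355/em 460 nm) was normalized to no-enzyme and no-inhibitor controls.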
# [3] = system: Zika virus NS2B-NS3 protease (linked construct); test: 384 well plate NINDS Rhodamine confirmatory qHTS for Zika virus inhibitors (AID 1347164); settings: rhodamine-110 peptide substrate fluorescence; further: potency means the concentration at half of the fitted maximal effect; nearly all actives have a fitted effect of over 65% in size
# Summary of the method: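 Compounds are incubated about 15 minutes with linked protease (5, 30 or 60 nM final). Rhodamine 110-tagged Ac-LKRR substrate (10 microM final) is added and fluorescence measured after 25 minutes.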
# [4] = Vero cells viability qHTS for Zika virus inhibitors (AID 1347167); settings: cytotoxicity counter-screen (Zika); series mostly up to 45.9 µM; further: potency means the concentration at half of the fitted maximal effect
# Summary of the method: (§2)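 Cells seeded at 2.5 x 10^5 cells/mL in DMEM with 4% FBS and attached overnight at 37 degrees C, then exposed to compound for 24 to 48 hours. Viability read as ATP content by CellTiter Glo luminescence.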
# [5] = HepG2 cells viability qHTS for Zika virus inhibitors (AID 1347168); settings: Zika counter-screen; series mostly up to 45.9 µM
# Summary of the method: as §2
# [6] = target: Lysine-specific demethylase 5B (Homo sapiens) (UniProt Q9UGL1); test: Optimization screen for KDM5B Histone Demethylases FDH coupled qHTS against the LOPAC library (AID 1347166); settings: KDM5B demethylation, FDH-coupled NADH fluorescence (FDH is formaldehyde dehydrogenase); series mostly up to 57.5 µM
# Chain of Lysine-specific demethylase 5B (Homo sapiens) (Q9UGL1 whole entry, looked up): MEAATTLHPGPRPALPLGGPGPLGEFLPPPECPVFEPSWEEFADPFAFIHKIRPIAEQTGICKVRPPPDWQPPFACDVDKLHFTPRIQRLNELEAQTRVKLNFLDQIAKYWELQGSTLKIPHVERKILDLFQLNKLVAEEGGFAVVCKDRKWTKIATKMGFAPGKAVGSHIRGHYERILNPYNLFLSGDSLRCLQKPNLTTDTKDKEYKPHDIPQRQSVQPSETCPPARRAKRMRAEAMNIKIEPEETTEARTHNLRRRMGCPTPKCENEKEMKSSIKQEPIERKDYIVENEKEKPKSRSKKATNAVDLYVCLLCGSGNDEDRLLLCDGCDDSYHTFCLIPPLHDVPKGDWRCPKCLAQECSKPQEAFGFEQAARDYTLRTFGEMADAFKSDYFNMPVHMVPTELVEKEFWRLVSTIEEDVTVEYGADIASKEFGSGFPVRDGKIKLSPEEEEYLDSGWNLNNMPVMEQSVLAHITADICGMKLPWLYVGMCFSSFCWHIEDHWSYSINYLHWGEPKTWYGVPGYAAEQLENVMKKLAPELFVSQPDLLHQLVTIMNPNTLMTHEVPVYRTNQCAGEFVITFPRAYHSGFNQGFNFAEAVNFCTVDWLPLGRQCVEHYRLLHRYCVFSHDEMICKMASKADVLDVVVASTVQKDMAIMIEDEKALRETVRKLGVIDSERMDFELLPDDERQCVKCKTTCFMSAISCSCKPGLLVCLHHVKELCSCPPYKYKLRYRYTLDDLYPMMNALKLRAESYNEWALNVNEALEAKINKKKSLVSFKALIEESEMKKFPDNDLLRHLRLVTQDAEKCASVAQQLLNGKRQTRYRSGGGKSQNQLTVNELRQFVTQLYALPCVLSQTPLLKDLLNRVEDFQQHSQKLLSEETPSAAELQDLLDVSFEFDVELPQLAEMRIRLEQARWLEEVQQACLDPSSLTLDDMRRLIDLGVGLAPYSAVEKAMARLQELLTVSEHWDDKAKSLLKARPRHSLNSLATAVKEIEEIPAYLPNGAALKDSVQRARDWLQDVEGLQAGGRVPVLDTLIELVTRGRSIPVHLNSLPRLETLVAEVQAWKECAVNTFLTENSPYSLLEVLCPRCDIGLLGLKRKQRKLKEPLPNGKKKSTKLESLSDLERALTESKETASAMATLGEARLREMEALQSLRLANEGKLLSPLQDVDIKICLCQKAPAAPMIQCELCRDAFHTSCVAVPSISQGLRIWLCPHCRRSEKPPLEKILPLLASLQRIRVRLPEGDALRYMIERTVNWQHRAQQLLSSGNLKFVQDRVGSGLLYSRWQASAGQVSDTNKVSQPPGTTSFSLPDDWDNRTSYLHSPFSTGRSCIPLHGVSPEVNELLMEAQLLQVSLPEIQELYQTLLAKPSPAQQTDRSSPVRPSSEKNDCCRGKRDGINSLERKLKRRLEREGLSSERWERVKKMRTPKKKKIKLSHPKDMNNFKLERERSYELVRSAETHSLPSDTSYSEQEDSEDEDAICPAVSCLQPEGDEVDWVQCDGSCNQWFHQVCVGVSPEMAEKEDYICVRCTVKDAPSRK
# Summary of the method: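 KDM5BDeltaAP (200nM final) preincubated 10 min with compound, then 12.5uM H3K4Me3, 25uM a-ketoglutarate, ascorbate, Fe(II), NAD+ and FDH added; 50mM HEPES pH 7.5, 0.01% Tween-20. NADH fluorescence (340/450 nm) change over 30 min, room temperature.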
# [7] = system: Zika virus NS2B-NS3 protease (unlinked complex); test: Primary screen GU Rhodamine qHTS for Zika virus inhibitors: Unlinked NS2B-NS3 protease assay (AID 1347159); settings: Recombinant ZIKV NS2B-NS3 protease, Rhodamine110 substrate fluorescence; series mostly up to 107 µM; further: nearly all actives have a fitted effect of over 60% in size
# Summary of the method: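 Compounds, tested up to 114 microM, were incubated for 15 minutes with 25 nM unlinked NS2B-NS3 protease at pH 8.0. Cleavage of 1.5 microM Rhodamine110 substrate was then followed by fluorescence for 15 minutes.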
# [8] = Tertiary RLuc qRT-PCR qHTS assay for Zika virus inhibitors (AID 1347169); settings: infected Vero cells, reporter luminescence, 48-72 h; series mostly up to 45.9 µM; further: nearly all actives have a fitted effect of over 55% in size; further: potency means the concentration at half of the fitted maximal effect; on activity change, negative = inhibition: top concentration of the series differs between compounds
# From the text: Avindra Nath, Ph.D., National Institute of Neurological Disorders and Stroke (NINDS), Bethesda, MD
# Radhakrishnan Padmanabhan, Ph.D., Georgetown University (GU), Washington D.C.
# Zika Virus causes congenital defects, including microcephaly and is associated with Guillain-Barre syndrome, eningoencephalitis and myelitis in infected adult. […] Using a target-based approach, we hope to establish a screening paradigm to uncover novel, cell-active NS2B-NS3 protease (Zika Virus) specific inhibitors from NCATS' collection of small molecules using qHTS.
# Four assay panel was created to identify potential Zika Virus inhibitors. Namely, (1) GU unlinked NS2B-NS3 AMC tagged protease qHTS, (2) GU unlinked NS2B-NS3 Rhodamine tagged protease qHTS, (3) NINDS linked NS2B-NS3 AMC tagged protease qHTS, (4) NINDS linked NS2B-NS3 Rhodamine tagged protease qHTS. Identified inhibitors were re-acquired and tested against secondary confirmatory, orthogonal, and counterscreens to exclude nonspecific inhibition.
# Early Translation Branch (ETB)
# National Center for Advancing Translational Sciences (NCATS), Rockville, MD
# National Institute of Health (NIH), Bethesda, Maryland […]
# For a follow-up assay, we adapted a high throughput orthogonal assay in 1536-well plate format to use the recombinant virus ZIKV-RLuc, in Vero cells. […] The luminescence signal was measured after 1-1.5 hrs exposure to substrate in ViewLux reader.
# [9] = system: Zika virus NS2B-NS3 protease (linked construct); test: Primary screen NINDS Rhodamine qHTS for Zika virus inhibitors (AID 1347160); settings: purified NS2B-NS3 protease, Rhodamine110 substrate fluorescence; series mostly up to 57.1 µM; further: nearly all actives have a fitted effect of over 55% in size
# Summary of the method: as §1
# [10] = ZIKV-mCherry secondary qHTS for Zika virus inhibitors (AID 1347158); settings: Vero cells, ZIKV-mCherry infection imaging, 48-72 h; further: potency means the concentration at half of the fitted maximal effect
# Summary of the method: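 Vero cells (5,000/well) were given compound, then infected with ZIKV-mCherry at MOI 1 for 48–72 h at 37 °C. After PFA fixation and Hoechst staining, imaging gave percent mCherry-positive cells. The positivity threshold was RFU above 450, 3 SD over negative controls.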
compound,measurement,setting,value
O=c1c(C2CC(c3ccc(-c4ccc(Br)cc4)cc3)Cc3ccccc32)c(O)sc2ccccc12 (stereo not drawn),Potency,[1],2.2 µM (active)
same,Potency,[2],11.2 µM (active)
same,Potency,[3],17.8 µM (active)
same,Potency,[4],inactive
same,outcome,[5],inactive
O=P1(N(CCCl)CCCl)NCCCO1 (stereo not drawn),outcome,[6],inactive
O=C(CCCN1CCC2(CC1)C(=O)NCN2c1ccccc1)c1ccc(F)cc1,outcome,[6],inactive
CC(=O)OCC1=C(C(=O)O)N2C(=O)[C@@H](N)[C@H]2SC1,outcome,[7],inactive
same,Potency,[1],24.8 µM (active)
same,Potency,[8],inactive
COc1ccc2c(c1OC)C(=O)O[C@H]2[C@@H]1c2cc3c(cc2CCN1C)OCO3,outcome,[6],inactive
CN1C(=O)CCS(=O)(=O)C1c1ccc(Cl)cc1 (stereo not drawn),outcome,[6],inactive
O=c1[nH]oc2c1CCNC2,outcome,[6],inactive
CC(NC(C)(C)C)C(=O)c1cccc(Cl)c1 (stereo not drawn),outcome,[7],inactive
same,outcome,[9],inactive
same,outcome,[6],inactive
O=C1OC(c2ccc(O)c(S(=O)(=O)O)c2)(c2ccc(O)c(S(=O)(=O)O)c2)c2c(Br)c(Br)c(Br)c(Br)c21,Potency,[1],2.51 µM (active)
same,Potency,[2],112 µM (active)
CC(C)N(CCC(C(N)=O)(c1ccccc1)c1ccccn1)C(C)C (stereo not drawn),outcome,[7],inactive
same,outcome,[9],inactive
same,outcome,[6],inactive
NCCc1ccc(O)cc1,outcome,[9],inactive
same,outcome,[6],inactive
CC(C)c1cccc(C(C)C)c1O,outcome,[6],inactive
C[C@]12CC[C@@H]3c4ccc(OC(=O)N(CCCl)CCCl)cc4CC[C@H]3[C@@H]1CC[C@@H]2O,Potency,[1],1.97 µM (active)
same,Potency,[3],39.8 µM (active)
same,Potency,[4],inactive
same,outcome,[5],inactive
O=C(O)CCCc1ccc(N(CCCl)CCCl)cc1,outcome,[6],inactive
CCC1(c2ccc(N)cc2)CCC(=O)NC1=O (stereo not drawn),outcome,[6],inactive
Cc1ncsc1CCCl,outcome,[6],inactive
C=C(C)[C@H]1CN[C@H](C(=O)O)[C@H]1CC(=O)O,outcome,[6],inactive
CC(C)(C)NCC(O)c1ccccc1Cl (stereo not drawn),outcome,[6],inactive
O=C(Nc1ccc(Br)cc1)c1cc(Br)cc(Br)c1O,Potency,[10],8.91 µM (active)
same,Potency,[1],3.12 µM (active)
same,Potency,[2],inactive
same,Potency,[3],44.7 µM (active)
same,Potency,[4],23.4 µM (active)
same,outcome,[5],inactive
same,Potency,[8],8.29 µM (active)
C=CCN1C[C@H](C)N([C@H](c2ccc(C(=O)N(CC)CC)cc2)c2cccc(OC)c2)C[C@H]1C,"activity change, negative = inhibition",[7],-8.84% [at 19.1 µM]
same,"activity change, negative = inhibition",[9],6.42% [at 10.7 µM]
C[C@]12CC[C@@H]3c4ccc(OC(=O)N(CCCl)CCCl)cc4CC[C@H]3[C@@H]1CC[C@@H]2OP(=O)(O)O,outcome,[9],inactive
